Compounds with a hit are over-represented: about 1.8% of the library has one in this group of screens.
Fam108B counter: counter-screen for RBBP9 inhibitors: inhibitors of mouse Fam108B; recombinant Fam108B, FP-Rh probe fluorescence polarization; inhibition, % at 9.51 µM; actives 0.33% (n = 300,000);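 active = inhibition above the screen mean inhibition plus 3 SD, computed separately per campaign, cut at about 18% in these data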;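 note: inhibitors lower polarization as less probe binds the enzyme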
PAD4 inh: inhibitors of human PAD4. recombinant PAD4, RCA probe fluorescence polarization. inhibition, % at 6.36 µM. actives 0.41% (n = 330,000). AID 485272;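 active = percent inhibition above a cutoff equal to the mean of all tested compounds plus 3 SD, cut at about 15% in these data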;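 note: 0% = PAD4 with RCA probe and DMSO and 100% = probe without PAD4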
LYPLA2 counter: counter-screen for PME1 inhibitors: inhibitors of human LYPLA2. O95372. recombinant LYPLA2, FP-Rh probe fluorescence polarization. inhibition, % at 5.9 µM. actives 0.38% (n = 320,000). AID 2177;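 active = inhibition above the screen-wide mean plus 3 SD, limit set per campaign, cut at about 26% in these data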;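 note: 0% = LYPLA2 with DMSO and 100% = wells lacking LYPLA2 enzyme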
Target sequence (O95372 whole entry, looked up): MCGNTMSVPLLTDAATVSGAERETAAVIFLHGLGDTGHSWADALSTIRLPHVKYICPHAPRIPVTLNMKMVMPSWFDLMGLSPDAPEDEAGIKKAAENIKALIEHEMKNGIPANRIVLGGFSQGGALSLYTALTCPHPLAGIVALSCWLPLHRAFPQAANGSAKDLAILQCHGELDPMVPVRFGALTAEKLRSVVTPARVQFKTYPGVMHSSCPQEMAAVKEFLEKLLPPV
LYPLA1 inh: counter-screen for PME1 inhibitors: inhibitors of human LYPLA1; recombinant LYPLA1, FP-Rh probe fluorescence polarization; actives 0.16% (n = 320,000); AID 2174; O75608; inhibition, % at 5.9 µM;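 active = inhibition above the mean of all tested compounds plus 3 SD, set per campaign, cut at about 14% in these data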;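 note: inhibitors block serine hydrolase probe labeling of LYPLA1 so polarization falls; 0% = enzyme with DMSO and 100% = wells lacking LYPLA1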
Target sequence (O75608 whole entry, looked up): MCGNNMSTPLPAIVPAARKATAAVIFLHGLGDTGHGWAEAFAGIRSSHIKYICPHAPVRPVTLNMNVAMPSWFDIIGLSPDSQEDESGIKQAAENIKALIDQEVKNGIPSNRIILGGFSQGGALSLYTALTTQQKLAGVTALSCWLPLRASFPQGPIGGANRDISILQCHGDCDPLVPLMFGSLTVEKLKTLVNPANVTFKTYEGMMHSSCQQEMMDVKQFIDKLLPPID
GSTO1 counter: GSTO1 inhibition, counter-screen for RBBP9 inhibitors; P78417; recombinant GSTO1, activity-based probe fluorescence polarization; inhibition, % at 5.96 µM; actives 1.1% (n = 300,000); AID 1974;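 active = inhibition above the campaign mean inhibition plus 3 SD, cut at about 35% in these data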;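 note: 0% = GSTO1-1 with DMSO and 100% = wells lacking GSTO1-1 enzyme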
PME-1 primary: blocks human protein phosphatase methylesterase 1; recombinant PME-1, FP-Rh probe fluorescence polarization; inhibition, % at 5.9 µM; actives 0.53% (n = 320,000);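 active = inhibition above the campaign mean of all compounds plus 3 SD, cut at about 26% in these data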;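 note: competitive labeling of PME-1 active site by serine hydrolase directed probe; 0% = PME-1 with DMSO and 100% = wells lacking PME-1 enzyme; inhibitors block probe labeling so polarization falls and inhibition rises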
GSTO1 confirm: confirmation of human GSTO1 inhibitors. shares compounds with GSTO1 counter. recombinant GSTO1, probe fluorescence polarization. inhibition, % at 5.96 µM. AID 2176. actives 54% (n = 2,400);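 active = inhibition above the primary screen's cutoff, its mean inhibition plus 3 SD, cut at about 35% in these data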;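 note: loss of polarization as inhibitors block binding of rhodamine sulfonate ester activity probe; 0% = GSTO1 with DMSO and 100% = wells lacking GSTO1 enzyme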
GSTO1 recomb ABPP: inhibitors of recombinant human GSTO1. actives 30% (n = 130). shares compounds with GSTO1 counter. AID 463110. inhibition, % at 1 µM. gel ABPP SE-Rh probe fluorescence;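 active = inhibition of the enzyme GSTO1 above about 75%, limit read from the data; inactive = inhibition below that limit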
LYPLA1 conf: counter-screen for PME1 inhibitors: confirmation of human LYPLA1 inhibitors | inhibition, % at 5.9 µM | recombinant LYPLA1, FP-Rh probe fluorescence polarization | actives 69% (n = 480) | shares compounds with LYPLA1 inh;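 active = mean inhibition across replicates above the hit cutoff set in the primary screen, cut at about 15% in these data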;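 note: loss of FP-Rh probe labeling of LYPLA1 seen as lower polarization; 0% = LYPLA1 with DMSO and 100% = wells lacking LYPLA1 enzyme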
LYPLA2 confirm: LYPLA2 (human) inhibition, confirmation counter-screen; AID 2232; inhibition, % at 5.9 µM; recombinant LYPLA2, FP-Rh probe fluorescence polarization; shares compounds with LYPLA2 counter; actives 72% (n = 1,100);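 active = mean inhibition across replicates above the hit cutoff set in the primary screen, cut at about 26% in these data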;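 note: blocked labeling of the enzyme by serine hydrolase FP-Rh probe lowers polarization; 0% = enzyme with DMSO and 100% = wells lacking LYPLA2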
PAD4 confirm: PAD4 (human) inhibition, confirmed | recombinant PAD4, RCA probe fluorescence polarization | shares compounds with PAD4 inh | actives 28% (n = 1,200) | inhibition, % at 6.36 µM;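 active = mean inhibition across replicates above the hit cutoff set by the earlier primary screen, cut at about 15% in these data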;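 note: inhibitors block active-site labeling by the probe so polarization falls; 0% = PAD4 with probe and DMSO and 100% = probe without PAD4 enzyme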
* marks the source's active call; other numbers are inactive results; . = no result given; ! = not active in a repeat.

SMILES	Fam108B counter	PAD4 inh	LYPLA2 counter	LYPLA1 inh	GSTO1 counter	PME-1 primary	GSTO1 confirm	PAD4 confirm	others
CCCCC(CCC(=O)O)(C(=O)OCC)c1csc(Nc2ccccc2)n1 (stereo unspecified)	-2	3	-9	-1	-6	-2	.	.
COc1cccc(-c2cc(C(=O)Nc3cnn(Cc4ccccc4C)c3)no2)c1	1	1	4	-6	-3	0	.	.
Cc1[nH]n(-c2ccccc2)c(=O)c1C(c1cccc([N+](=O)[O-])c1)c1c(C)[nH]n(-c2ccccc2)c1=O	9	30*	0	0	52*	3	23	-9
CC(C)C(=O)Nc1c(-c2ccc(Cl)cc2)c(=O)c2ccccc2n1C	-7	4	-4	3	4	-2	.	.
Cc1nc(C(=O)NC2CC2)sc1C1(C)CC(c2cccc([N+](=O)[O-])c2)=NO1 (stereo unspecified)	-4	2	22	1	-2	5	.	.
O=S(=O)(Nc1cc(Sc2cccc3cccnc23)c(O)c2ccccc12)c1ccc(F)cc1	6	29*	5	-2	57*	12	25	3
O=[N+]([O-])c1ccc(O)c(C=Nc2cccc3ncccc23)c1	-2	-3	-2	-2	5	2	.	.
COc1ccc(NC(=S)Nc2ccccc2)cc1	-2	0	0	-3	3	-2	.	.
COCCCNc1nc2ccccc2nc1NS(=O)(=O)c1ccc(OC)cc1	-3	-1	2	1	2	2	.	.
CCNC(=O)NC(=O)C(C)On1nnc2ccc(S(=O)(=O)N(CC)CC)cc21 (stereo unspecified)	1	4	-1	-2	3	2	.	.
COc1ccc(CC(=O)Nc2c3c(nn2-c2cccc(C)c2C)CS(=O)C3)cc1OC (stereo unspecified)	-4	1	0	-5	5	-3	.	.
O=C1C=C(Nc2ccccc2O)c2ccccc2C1=O	6	65*	-2	-1	72*	2	74*	31*
COc1ccc(N=Nc2ccc3ccccc3c2)c(O)c1	-1	1	0	-1	1	1	.	.
Cc1cccc(N2CCN(C(=O)c3ccc(NC(=O)CC4SC(N5CCCC5)=NC4=O)cc3)CC2)c1C (stereo unspecified)	.	1	.	.	.	.	.	.
O=S(=O)(Nc1ccc(O)c2ccccc12)c1cccs1	4	21*	1	-1	64*	1	16	-5
CC1=NNC(=O)C1CC(=O)N/N=C(\C)c1cccs1 (stereo unspecified)	-1	-2	-2	0	7	1	.	.
CC(=O)N(/N=C1\Sc2ccccc2C1=O)c1ccccc1C	5	-18	4	6	41*	-6	71*	.
CCN(CC)C(=O)[C@H]1C[C@H](CC(=O)NCCN2CCOCC2)C(=O)N2CCc3c([nH]c4cc(CCC(=O)N(C)C)ccc34)[C@]12C	.	6	.	.	.	.	.	.
Cc1ccc2nc(SCC(=O)NCCCN3CCCC3=O)[nH]c2c1	.	0	1	0	.	0	.	.
CCCC(=O)N(Cc1cc(=O)[nH]c2ccccc12)c1ccccc1	-2	4	3	-2	-6	1	.	.
COc1ccc2c(c1)sc(=NC(=O)CS(=O)(=O)c1ccc(F)cc1)n2C	5	0	-3	-1	6	-1	.	.
O=C(O)CC1S/C(=N/N=C/c2ccc(-c3ccccc3[N+](=O)[O-])o2)NC1=O (stereo unspecified)	6	20*	2	0	62*	-2	9	-2
O=[N+]([O-])c1ccc(Cl)c(S(=O)(=O)/N=C(/c2ccccc2)N2CCOCC2)c1	3	0	-4	-3	4	-3	.	.
CCN1c2ccccc2N(C)C1(C)c1ccccc1 (stereo unspecified)	-1	20*	5	-2	55*	1	37*	-17
COc1ccc(Br)cc1CNc1ccc(O)cc1	4	28*	9	14	86*	29*	6	2
SMILES	Fam108B counter	PAD4 inh	LYPLA2 counter	LYPLA1 inh	GSTO1 counter	PME-1 primary	GSTO1 confirm	PAD4 confirm	others
COc1ccc(C(CNC(=O)c2ccc(OCc3c(C)noc3C)cc2)N2CCCC2)cc1 (stereo unspecified)	.	1	0	-2	.	2	.	.
COc1ccc(C(=O)c2c(C(F)(F)F)oc3c2C(=O)c2ccccc2C3=O)cc1	7	30*	-3	-3	63*	12	66*	22*
COC(=O)c1oc2ccc(OC)cc2c1N	3	-4	1	1	-1	-1	.	.
COc1ccc(OC)c(NC(=O)Nc2ccc(O)c3ccccc23)c1	6	23*	-3	-11	61*	13	-7	1
COc1ccc(C(OCC2CO2)c2ccc(OC)cc2)cc1 (stereo unspecified)	8	1	-4	-5	82*	-1	92*	.	GSTO1 recomb ABPP=66
CCN(CCCNC(=O)c1nn(C)c2c1CS(=O)(=O)c1ccccc1-2)Cc1ccccc1	2	-3	-1	2	8	8	.	.
O=C(CCl)N(c1ccc(Cl)cc1)c1c[nH]c2ccccc12	-1	17*	-2	-1	72*	-11	82*	34*	GSTO1 recomb ABPP=63
CCc1cc(SC#N)cc(C)c1NC(=O)CCl	-1	21*	-2	-3	72*	0	74*	2
CCn1nc(C)cc1C(=O)N1CCCC(N2CCN(c3cccc(Cl)c3)CC2)C1 (stereo unspecified)	1	-3	46*	3	47*	4	6	.	LYPLA2 confirm=46*
CC1=CC(C)(C)N2C(=O)C(=Nc3ccc(O)cc3)c3cccc1c32	16	26*	20	17*	97*	44*	17	2	LYPLA1 conf=5
O=C(Nc1ccccc1)Nc1ccc(O)c2ccccc12	11	24*	-8	-13	47*	16	38*	-11
COc1cccc(/C=N/NC(=O)c2ccc(-c3ccccc3)cc2)c1O	6	-5	-3	-4	5	-7	.	.
Cc1cccc(NC2=C/C(=N/S(=O)(=O)c3cccs3)c3ccccc3C2=O)c1	17	28*	7	3	84*	16	81*	40*

Screens as filed in PubChem BioAssay.
